HT1080 IDH1KD tx: HT-1080 IDH1 knockdown cell toxicity (counter line); HT-1080 IDH1 knockdown viability, ATP luminescence, 48 h; Potency, µM (doses to about 46.1 µM), for inactives: top-dose activity, negative = toxicity, most hits filed as cytotoxic; hit rate 2% among 360,000;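 also: 0% = DMSO wells and -100% = cell-free medium wells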
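Using the IDH1-knockdown HT-1080 line run in the same batch and compound series as the NT line, viability after 48 h at 37 °C was determined by CellTiter-Glo luminescence and expressed as % activity.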
TGFb SMAD3 inh: inhibitors of TGF-b signaling | Potency, µM (highest dose often 46.1 µM), for the others: at the top dose activity, negative = inhibition, actives largely listed as inhibitors | AID 588855 | hit rate 1.2% among 410,000 | HepG2 CAGA-GFP TGF-b/SMAD3 reporter, GFP fluorescence, 18 h; TGF-beta stimulated, 500 pg/mL final; also: % is scaled to controls: 0 for no effect and ±100 for the full control effect; nearly all actives have a fitted effect of over 65% in size
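TGF-beta reporter screen: HEPG2 CAGA-GFP, 1% FBS, 500 pg/mL TGF-beta final, 18 h; per-cell GFP summed per well; curves fitted and categorized by class.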
HepG2 tox: HepG2 cytotoxicity, counter-screen for TGF-b inhibitors | HepG2 CAGA-GFP viability, ATP luminescence, 18 h | Potency, µM (doses to about 46.1 µM), without a hit: at the highest dose activity change, negative = cytotoxicity, most hits filed as cytotoxic | hit rate 0.76% among 410,000
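HepG2 CAGA-GFP cells (1000/well, DMEM with 1% FBS) received compound, then TGF-beta at 500 pg/mL final, and were incubated 18 hours at 37 degrees C. Viability was read by CellTiter-Glo luminescence. Media-only wells were set as complete cell-killing and DMSO as no toxicity.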
TDP1 cell CPT: DT40-hTDP1 cell growth loss with CPT | hit rate 12% among 420,000 | chicken DT40 Tdp1-/-;hTDP1 cells + 20 nM CPT, ATP luminescence, 48 h | AID 686979 | Potency, µM (titrated, usually from 46.2 µM), without a hit: top-dose activity change, negative = growth inhibition, most hits filed as inhibitors; also: % is scaled to controls: 0 for no effect and ±100 for the full control effect; nearly all actives have a fitted effect of over 55% in size
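Chicken DT40 Tdp1-/- cells complemented with human TDP1, 400 cells/well, exposed to compounds plus 20 nM camptothecin for at least 48 h at 37 C; viability read as ATP content by CellTiter-Glo luminescence.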
HT1080-NT tox: kills 2HG-producing HT-1080-NT fibrosarcoma cells | AID 686970 | hit rate 1.6% among 360,000 | Potency, µM (highest dose often 46.1 µM), inactives show at the top dose activity, negative = less viability, usual class: cytotoxic | HT-1080-NT fibrosarcoma viability, CellTiter-Glo ATP luminescence, 48 h;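 also: NT is the 2HG producing partner of a matched IDH1 knockdown line; 0% = DMSO-treated cells and -100% = media-only wells without cells; nearly all actives have a fitted effect of over 55% in size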
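Compounds were tested in concentration-response format on HT-1080-NT cells for 48 hours at 37 degrees C. Cell viability came from CellTiter-Glo luminescence; curves were classified by r2, response magnitude and activity.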
TDP1 cell noCPT: qHTS for Inhibitors of human tyrosyl-DNA phosphodiesterase 1 (TDP1): qHTS in cells in absence of CPT; AID 686978, 2013; DT40 Tdp1-/- hTDP1 cells, no CPT, ATP luminescence, 48 h; Potency, µM (titrated, usually from 46.2 µM), for the others: top-dose activity change, negative = growth inhibition, most hits filed as inhibitors; hit rate 15% among 420,000; also: % is scaled to controls: 0 for no effect and ±100 for the full control effect; nearly all actives have a fitted effect of over 55% in size
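No-CPT arm: Tdp1-/-;hTDP1 DT40 cells (400/well) plus compounds, incubated ≥48 hr at 37 °C. Readout CellTiter-Glo luminescence.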
* hit, by the source's call; ? = inconclusive; / = no result given; [ ] = remark or other dose. A selection: hits, their analogues and other compounds. The true share with any hit is near 17%. Calls follow the shape of the dose curve; as a rule, active = well fitted curve in the direction sought with a large enough effect; inconclusive = small, poorly fitted or top-dose-only effect, or another doubt; inactive = no such curve, though single readings can be large; an effect the other way counts as inactive or inconclusive. Potency is read from the fitted curve at half-maximal effect.

SMILES | HT1080 IDH1KD tx | TGFb SMAD3 inh | HepG2 tox | TDP1 cell CPT | HT1080-NT tox | TDP1 cell noCPT
CC(C)c1ccc(NC(=O)CCCc2nc(-c3ccc(Cl)cc3)no2)cc1 | / | 12% | -21% | -25% | / | -22%
CCn1c2c(c3cc(Br)ccc31)CCC/C2=N\O | ? | -10% | -87% | 1% | ? | ?
Cc1ccc(-c2nnc3c(C(F)(F)F)nc4ccccc4n23)cc1 | 12% | ? | -42% | 21µM* | 4% | 21µM*
COc1ccc(-n2cnc(=S)[nH]c2=S)cc1 | -9% | ? | -51% | 0.58µM* | ? | 0.33µM*
O=C(Nc1cc(C(=O)NC2CCOCC2)c2c(c1)ncn2C1CCCC1)c1ccccc1 | / | / | / | 2% | / | -14%
Cc1cc(C(=O)OCC(=O)c2ccc(Cl)c([N+](=O)[O-])c2)c2cccc(C)c2n1 | 1% | 1% | 3% | ? | 0% | ?
COc1ccc2[nH]c(=O)c(-c3nnn(-c4ccccc4)n3)cc2c1 | 10% | 0% | -5% | ? | 9% | ?
Cc1ccc(CSc2nnc(CCNC(=O)OC(C)(C)C)o2)cc1 | -15% | -25% | -27% | ? | 3% | -6%
O=C(COC(=O)C12CC3CC(CC(Br)(C3)C1)C2)NCc1ccco1 | / | -15% | 2% | -6% | / | -25%
Cc1ccc(N(C)S(=O)(=O)c2cccc(C(=O)Oc3ccc4c(C)cc(=O)oc4c3)c2)cc1 | 16% | 1% | -2% | ? | 13% | -25%
O=C(COC(=O)CN1C(=O)C2CCCCC2C1=O)Nc1cc(F)ccc1F (stereo not drawn) | -2% | -1% | 6% | ? | -6% | -30%
COc1ccccc1NC(=S)N1CC(C)(C)C1=O | 11% | 2% | 5µM* | -3% | 1% | 1%
COc1cc(OC)c(CN2CCOc3ccc(CN4CCC(O)CC4)cc3C2)c(OC)c1 | / | / | / | ? | / | 23µM*
N#Cc1ccc(-c2nc3ccc(Br)cn3c2Cc2cccc(F)c2)cc1 | ? | -2% | -9% | ? | -29% | ?
Clc1ccccc1CNCCCSc1nnnn1-c1ccccc1 | / | 1% | -31% | ? | / | ?
O=C(NCc1cccnc1)Nc1ccccc1C(F)(F)F | -6% | -2% | -5% | -4% | -4% | 17%
CCN(CC)C(=O)c1sc(NC(=O)C(Sc2ccccc2)c2ccccc2)c(C(=O)OC(C)C)c1C (stereo not drawn) | -12% | 2% | 7% | ? | -9% | 16µM*
CCc1cccc(OCC2Cn3c(nc4c3c(=O)n(C)c(=O)n4C)O2)c1 (stereo not drawn) | ? | -19% | -43% | ? | -22% | ?
CCOC(=O)c1c(C)[nH]c(C)c1S(=O)(=O)N1CCC(C(=O)N2CCN(c3ccc(F)cc3)CC2)CC1 | / | -8% | -35% | -26% | / | -21%
CCN(CCCNC(=O)COc1cc(=O)n(CC)c2ccccc12)c1ccccc1 | -3% | 1% | -39% | 23µM* | 0% | ?
COc1ccccc1C(=O)Nc1ccnn1C1CCN(Cc2cn(C)c3ccccc23)CC1 | ? | 11µM* | -42% | ? | ? | ?
Cc1ccc(NCc2cccc(B(O)O)c2)cc1 | -16% | 9% | -35% | -27% | -2% | -26%
COc1ccccc1NC(=S)N1CCNC(=O)C1CC(=O)Nc1cccc(C)c1 (stereo not drawn) | -3% | 2% | -2% | 5% | -11% | 17%
CCc1ccc(NC(=O)Cn2c3[n+](c4c(F)c(F)ccc42)CCCCC3)cc1 | -30% | 6% | -16% | 2.6µM* | -11% | 5.8µM*
Clc1nssc1=Nc1ccccc1 | 0% | -1% | -42% | 16µM* | -3% | 15µM*
SMILES | HT1080 IDH1KD tx | TGFb SMAD3 inh | HepG2 tox | TDP1 cell CPT | HT1080-NT tox | TDP1 cell noCPT
CCN(CC)S(=O)(=O)c1cc(NC(=O)CNc2cccc(S(=O)(=O)N3CCCC3)c2)ccc1C | -21% | ? | -11% | 3.3µM* | 4.6µM* | 2.6µM*
COC(=O)c1cc(NC(=O)CN(C)C2CCS(=O)(=O)C2)cc(C(=O)OC)c1 (stereo not drawn) | -2% | 4% | -1% | -13% | 0% | -13%
COc1ccc(NC(=O)c2c(NCc3ccc(OC)c(OC)c3OC)sc3c2CCC3)c(OC)c1 | / | -4% | -32% | 13µM* | / | 15µM*
Cc1cc(Oc2ccccc2)nc(SCC(N)=O)n1 | 7% | 1% | -18% | -3% | 2% | -13%
CCCCCCN1C[C@@H](O)[C@H](n2cc(COC(=O)c3ccccc3)nn2)C[C@@H]1c1ccc(C)cc1 | 2% | 0% | 1% | 21µM* | 3% | 21µM*
Cc1c(C(=O)Nc2cccc(-c3nc4ccccc4s3)c2)oc2ccc(F)cc12 | / | -31% | -11% | ? | / | 15µM*
CCCCOC(=O)C(C#N)c1nc2ccccc2nc1N1CCN(Cc2ccc3c(c2)OCO3)CC1 (stereo not drawn) | -6%[9.24 µM] | 4% | -7% | 16µM* | -3% | 18µM*
COc1cccc(CNC(=O)c2nnn(CC(=O)Nc3ccc(Br)cc3)c2N)c1 | ? | ? | -30% | 10µM* | -20% | 5.2µM*
O=c1ccn(C2CCCO2)c(=O)[nH]1 (stereo not drawn) | 10% | -7% | -18% | -29% | 12% | 15µM*
CC(=O)N[C@@H](Cc1c[nH]c2ccccc12)C(=O)OCc1cc(C(F)(F)F)cc(C(F)(F)F)c1 | ? | ? | -8% | -9% | -27% | -17%
Cn1nccc1C(=O)N1CCc2c([nH]c3ccccc23)C1c1ccc(F)cc1 (stereo not drawn) | -14% | 0% | -21% | -14% | 0% | -7%
Clc1cccc(-n2ncc3c(NC4CCCCC4)ncnc32)c1 | / | ? | -45% | ? | / | 18µM*
COc1cc(Cl)c(CN2CCC(CO)(CCOc3ccccc3)CC2)cc1OC | -8% | -23% | -40% | ? | -6% | ?
Cc1ccc(-c2nc3ccccc3n3nnnc23)cc1 | 2% | -6% | 5% | 13µM* | 3% | 7.3µM*
O=C(Nc1ccccc1)C1CCN(C(=O)c2ccccc2)CC1 | 9% | 1% | -2% | 1% | 10% | -11%

Screening data deposited in PubChem by National Center for Advancing Translational Sciences (NCATS).
